Experimental data taken from PubChem BioAssay (Tox21).
Where “and” joins values, the source holds several entries; their conditions need not be identical. Equal values may be shown once. Inconclusive results are not listed. Entries that show only a call come without a potency. Some structures have more than one record in an assay (separate samples or runs), and their calls can disagree. Calls of active or inactive are those of the source. The call rests on the fitted dose curve; in most records, active means well fitted curve in the direction sought with a large enough effect in the repeat runs; inconclusive means weak or mixed curves; inactive means no such curve, though single readings can be large; an effect the other way counts as inactive or inconclusive.

Tests used:
[1] = A CellTox Green Cytotoxicity Assay to monitor cytotoxicity in HEK293 cells - 40 hour (AID 1224871); further: nearly all actives have a fitted effect of over 45% in size; further: potency means the concentration at half of the fitted maximal effect
Procedure, shortened: (§1)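 Real-time, in one plate: 600 HEK293 cells/well with dead-cell DNA dye, pinned compound after 5 h, 37 C incubation over 40 h; viable cells give no appreciable fluorescence.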

[2] = qHTS RealTime-Glo MT Cell Viability Assay in HEK293 cells - 16 hour (AID 1224872); further: nearly all actives have a fitted effect of over 50% in size; further: potency means the concentration at half of the fitted maximal effect
Procedure, shortened: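 Reads taken at 0, 8, 16, 24, 32 and 40 h from the same wells. HEK293 cells (600/well) carried RealTime-Glo reagents from seeding, with compound added after a 5 h settle at 37 C.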

[3] = qHTS RealTime-Glo MT Cell Viability Assay in HepG2 cells - 8 hour (AID 1224873); further: nearly all actives have a fitted effect of over 55% in size; further: potency means the concentration at half of the fitted maximal effect
Procedure, shortened: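 HepG2 cells mixed with RealTime-Glo MT reagents (NanoLuc plus cell-permeant prosubstrate) were seeded at 600 cells/well, incubated 5 h at 37 C/5% CO2, then pinned with compounds in DMSO; nonlytic luminescence tracked viability during 40 h treatment.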

[4] = qHTS RealTime-Glo MT Cell Viability Assay in HEK293 cells - 40 hour (AID 1224874); conditions: RealTime-Glo luminescence; max response: stronger effect = lower value; further: nearly all actives have a fitted effect of over 50% in size; further: potency means the concentration at half of the fitted maximal effect
Procedure, shortened: (§2)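 Kinetic, non-lysing viability readout. Seed HEK293 (600/well) with reagent, incubate 5 h at 37 C/5% CO2, pin 23 nL compound in DMSO, incubate at 37 C, read luminescence at 0, 8, 16, 24, 32, 40 h.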

[5] = A CellTox Green Cytotoxicity Assay to monitor cytotoxicity in HEK293 cells - 24 hour (AID 1224875); further: nearly all actives have a fitted effect of over 45% in size; further: potency means the concentration at half of the fitted maximal effect
Procedure, shortened: as §1

[6] = A CellTox Green Cytotoxicity Assay to monitor cytotoxicity in HepG2 cells - 16 hour (AID 1224876); further: nearly all actives have a fitted effect of over 45% in size; further: potency means the concentration at half of the fitted maximal effect
Procedure, shortened: (§3)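 Cytotoxicity was tracked as dead-cell DNA fluorescence in HepG2 cells treated with test compounds at 37 C; each time-point value comes from one kinetic series spanning 0, 8, 16, 24, 32 and 40 h.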

[7] = qHTS RealTime-Glo MT Cell Viability Assay in HepG2 cells - 32 hour (AID 1224877); further: nearly all actives have a fitted effect of over 55% in size; further: potency means the concentration at half of the fitted maximal effect
Procedure, shortened: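 HepG2 suspension premixed with RealTime-Glo reagents is plated at 600 cells per well and left 5 h at 37 C/5% CO2. Compounds in DMSO then go in, and bioluminescence reflecting viable cell number is recorded over 40 h.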

[8] = A CellTox Green Cytotoxicity Assay to monitor cytotoxicity in HepG2 cells - 24 hour (AID 1224878); further: nearly all actives have a fitted effect of over 45% in size; further: potency means the concentration at half of the fitted maximal effect
Procedure, shortened: as §3

[9] = A CellTox Green Cytotoxicity Assay to monitor cytotoxicity in HepG2 cells - 40 hour (AID 1224879); further: nearly all actives have a fitted effect of over 40% in size; further: potency means the concentration at half of the fitted maximal effect
Procedure, shortened: as §3

[10] = qHTS RealTime-Glo MT Cell Viability Assay in HEK293 cells - 0 hour (AID 1224880)
Procedure, shortened: as §2

| SMILES | Potency [1] | Potency [2] | Potency [3] | max response [4] | Potency [5] | Potency [6] | Potency [7] | Potency [8] | Potency [9] | Potency [10] | Potency [4] |
| --- | --- | --- | --- | --- | --- | --- | --- | --- | --- | --- | --- |
| CN(C)c1ccc(SC#N)cc1 | inactive | inactive | inactive | 0.13% (inactive) | inactive | inactive | inactive | inactive | inactive | inactive | – |
| OCCN1CCN(CC/C=C2/c3ccccc3Sc3ccc(C(F)(F)F)cc32)CC1 | 26.8 µM (active) | 19 µM (active) | 23.9 µM (active) | – | 26.8 µM (active) | 23.9 µM (active) | 15.1 µM (active) | 16.9 µM (active) | 13.4 µM (active) | – | 19 µM (active) |
| CCCCc1oc2ccc(NS(C)(=O)=O)cc2c1C(=O)c1ccc(OCCCN(CCCC)CCCC)cc1 | 19 µM (active) | 10.7 µM (active) | 21.3 µM (active) | – | 19 µM (active) | – | 9.52 µM (active) | 19 µM (active) | 9.52 µM (active) | inactive | 8.49 µM (active) |
| Nc1cc(C(F)(F)F)ccc1S | inactive | inactive | inactive | 3.21% (inactive) | inactive | inactive | inactive | inactive | inactive | inactive | – |
| CC(=O)N1CCN(c2ccc(OC[C@H]3CO[C@](Cn4ccnc4)(c4ccc(Cl)cc4Cl)O3)cc2)CC1 | 49 µM (active) | 21.9 µM (active) | 49 µM (active) | – | 43.6 µM (active) | – | 49 µM (active) | – | 54.9 µM (active) | – | 21.9 µM (active) |
| COc1ccc(C(=O)/C(Br)=C\C(=O)O)cc1 | 24.5 µM (active) | 38.9 µM (active) | inactive | – | 34.7 µM (active) | inactive | – | – | 13.8 µM (active) | inactive | 34.7 µM (active) |
| CC[C@H](c1ccc(O)cc1)[C@@H](CC)c1ccc(O)cc1 | 34.7 µM (active) and inactive | inactive | inactive | – | inactive | – | inactive | 49 µM (active) | 49 µM (active) | – | 24.5 µM (active) |
| CCCCCCCCCCn1cc[n+](CCCCCCCCCC)c1C | 19.5 µM (active) | 6.93 µM (active) | 49 µM (active) | – | 17.4 µM (active) | – | 19.5 µM (active) | 17.4 µM (active) | 15.5 µM (active) | inactive | 0.979 µM (active) |
| COC(=O)c1cc(Cl)ccc1OC | inactive | inactive | inactive | 6.18% (inactive) | inactive | inactive | inactive | inactive | inactive | inactive | – |
| Cc1onc(-c2c(Cl)cccc2Cl)c1C(=O)N[C@@H]1C(=O)N2[C@@H]1SC(C)(C)[C@@H]2C(=O)O | inactive | inactive | inactive | 9.42% (inactive) | inactive | inactive | inactive | inactive | inactive | inactive | – |
| CC(C)=CCOc1ccc(/C=C/C(=O)c2ccc(OCC=C(C)C)cc2OCC(=O)O)cc1 | inactive | inactive | inactive | 1.22% (inactive) | inactive | inactive | inactive | inactive | inactive | inactive | – |
| C[C@H](CCC(=O)O)[C@H]1CC[C@H]2[C@@H]3CC[C@@H]4C[C@H](O)CC[C@]4(C)[C@H]3CC[C@]12C | inactive | inactive | inactive | -16.2% (inactive) and -15.3% (inactive) | inactive | – | inactive | – | – | inactive | – |
| O=C(c1ccc(F)cc1)C1CCN(CCn2c(=O)[nH]c3ccccc3c2=O)CC1 | inactive | 8.49 µM (active) | inactive | – | inactive | inactive | inactive | inactive | – | inactive | 9.52 µM (active) |
| Oc1cccc2cc3cccc(O)c3c(O)c12 | inactive | inactive | inactive | 0.771% (inactive) | inactive | – | inactive | inactive | inactive | inactive | – |
| CCCCCCCCCCC=O | inactive | inactive | inactive | 2.14% (inactive) | inactive | – | inactive | inactive | inactive | inactive | – |
| CC(C)c1ccc2c(c1)CC[C@H]1[C@](C)(CN)CCC[C@]21C | 19.5 µM (active) | 13.8 µM (active) | 34.7 µM (active) | – | 19.5 µM (active) | – | 11 µM (active) | 13.8 µM (active) | 11 µM (active) | – | 11 µM (active) |
| NC(=NCCCCCCN=C(N)/N=C(\N)Nc1ccc(Cl)cc1)/N=C(\N)Nc1ccc(Cl)cc1 | 15.8 µM (active) [middle of 4 runs] | 19.8 µM (active) [middle of 4 runs] | 48.7 µM (active) and 44.4 µM (active) and inactive | – | 24.4 µM (active) [middle of 4 runs] | 19.8 µM (active) [middle of 4 runs] | – | 21.8 µM (active) [middle of 4 runs] | – | inactive | 6.88 µM (active) [middle of 5 runs] |
| CCN(Cc1cccnc1)C(=O)c1cccc(Cl)c1[C@]1(C)C(=O)N(Cc2ccc(OC)cc2OC)c2ccc(Cl)cc21 | inactive | 22.9 µM (active) | 20.4 µM (active) | – | inactive | inactive | – | inactive | inactive | inactive | 20.4 µM (active) |
| Cc1cc(O)c(C(C)(C)C)cc1Sc1cc(C(C)(C)C)c(O)cc1C | 54.8 µM (active) | 24.5 µM (active) | 43.6 µM (active) | – | 48.9 µM (active) | – | 48.9 µM (active) | 54.8 µM (active) | 48.9 µM (active) | inactive | 21.8 µM (active) |
